Results published in PubChem BioAssay (NCATS).
Records with an inconclusive call do not appear. The source made the active and inactive calls. Calls come from the whole dose curve; as a rule, active = well fitted inhibition curve with a large enough effect; inconclusive = small, poorly fitted or top-dose-only effect; inactive = flat fitted curve, though single readings scatter.

What was measured:
Experiment in all cases: qHTS profiling for inhibitors of Plasmodium falciparum proliferation (AID 504749); note: nearly all actives have a fitted effect of over 60% in size
Settings in all cases: P. falciparum in erythrocytes, SYBR Green DNA, 72 h; series mostly up to 28.7 µM
CP262 = system: CP262
Outline: (§1)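 Parasite proliferation within erythrocytes, 72 h exposure. Endpoint: SYBR Green I fluorescence after overnight lysis at room temperature. Controls: 0.29 uM artemisinin, DMSO.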

CP325 = system: CP325
Outline: as §1

DIV14 = system: DIV14
Outline: as §1

DIV17 = system: DIV17
Outline: as §1

CP260 = system: CP260
Outline: as §1

CP265 = system: CP265
Outline: as §1

CP266 = system: CP266
Outline: as §1

CP268 = system: CP268
Outline: as §1

CP269 = system: CP269
Outline: as §1

CP291 = system: CP291
Outline: as §1

CP297 = system: CP297
Outline: as §1

CP305 = system: CP305
Outline: as §1

CP315 = system: CP315
Outline: as §1

CP329 = system: CP329
Outline: as §1

DFO2036 = system: DFO2036
Outline: as §1

DIV30 = system: DIV30
Outline: as §1

Dd2 = system: Dd2
Outline: as §1

CP335 = system: CP335
Outline: as §1

CP286 = system: CP286
Outline: as §1

ECU = system: ECU
Outline: as §1
Potency is the fitted concentration of half-maximal effect.

Row | SMILES | Potency (CP262) | Potency (CP325) | Potency (DIV14) | Potency (DIV17) | Potency (CP260) | Potency (CP265) | Potency (CP266) | Potency (CP268) | Potency (CP269) | Potency (CP291) | Potency (CP297) | Potency (CP305) | Potency (CP315) | Potency (CP329) | Potency (DFO2036) | Potency (DIV30) | Potency (Dd2) | Potency (CP335) | Potency (CP286) | Potency (ECU)
1 | CC(=O)Oc1cc(C)c(OC(C)=O)c2ccccc12 | 13.5 µM (active) | 15.1 µM (active) | 6.01 µM (active) | 6.75 µM (active) |  |  |  |  |  |  |  |  |  |  |  |  |  |  |  | 
2 | O=C(O)c1cc(=O)c2c3nc4ccccc4oc-3cc(=O)c2[nH]1 |  | inactive |  |  | 12.6 µM (active) | inactive | inactive | inactive | inactive | inactive | inactive | inactive | inactive | inactive | inactive | inactive | 12.6 µM (active) |  |  | 
3 | CCOC(=O)C1=C(C)NC(C)=C(C(=O)OCC)C1c1ccccc1C=CC(=O)OC(C)(C)C | 12 µM (active) | 12 µM (active) | 12 µM (active) | 15.1 µM (active) |  | 10 µM (active) |  |  | 15.1 µM (active) | 12 µM (active) | 16.9 µM (active) |  | 10.7 µM (active) |  | 11.2 µM (active) | 13.5 µM (active) |  | 10.7 µM (active) |  | 
4 | CC(C)N=c1cc2n(-c3ccc(Cl)cc3)c3ccccc3nc-2cc1Nc1ccc(Cl)cc1 | inactive | inactive |  | inactive |  | inactive |  | inactive | inactive | inactive | inactive | inactive | inactive | inactive | inactive | inactive | inactive | 1.81 µM (active) | 3.55 µM (active) | inactive
5 | CN(C)CCCN1c2ccccc2C(C)(C)c2ccccc21 | inactive | inactive | 8.49 µM (active) | 4.78 µM (active) | inactive |  |  |  | inactive |  | inactive | inactive | inactive | inactive | inactive |  |  |  | inactive | inactive
6 | O=C(Nc1ccc(Br)cc1)c1cc(Br)c(Br)s1 | inactive |  | 10.7 µM (active) |  |  |  |  | 12 µM (active) |  |  |  | 16.9 µM (active) |  |  |  |  |  |  |  | 
7 | O=CCCCC=O | inactive | inactive | inactive |  |  | inactive | inactive | inactive | inactive | inactive | inactive | inactive | inactive | inactive | inactive |  | inactive |  | inactive | inactive
8 | Clc1cc(Cl)c(OCC#CI)cc1Cl |  |  | 9.53 µM (active) | 13.5 µM (active) |  | 10 µM (active) |  |  |  | 8.49 µM (active) |  |  | inactive |  |  |  |  |  |  | 
9 | COC(=O)C1=C(C#N)NC(C)=C(C(=O)OC(C)C)C1c1cccc([N+](=O)[O-])c1 (stereo not drawn) |  |  | 7.57 µM (active) | 13.5 µM (active) | 11.2 µM (active) | 10 µM (active) |  |  | 13.5 µM (active) | 16.9 µM (active) | 13.5 µM (active) | 13.5 µM (active) |  | 15.1 µM (active) | 12.6 µM (active) | 10.7 µM (active) | 12.6 µM (active) | 8.49 µM (active) | 10 µM (active) | 10 µM (active)
10 | COc1cc(-c2ccc(-[n+]3nc(-c4ccccc4)nn3-c3ccc([N+](=O)[O-])cc3)c(OC)c2)ccc1-[n+]1nc(-c2ccccc2)nn1-c1ccc([N+](=O)[O-])cc1 | inactive |  | 12 µM (active) | 15.1 µM (active) | 12.6 µM (active) |  |  | 16.9 µM (active) |  |  | 16.9 µM (active) |  |  | 15.1 µM (active) |  | 12 µM (active) |  |  |  | 12.6 µM (active)
11 | CC[C@@]1(O)C(=O)OCc2c1cc1n(c2=O)Cc2cc3c([N+](=O)[O-])cccc3nc2-1 |  |  |  |  | 3.55 µM (active) | 7.94 µM (active) |  |  | 10.7 µM (active) | 12 µM (active) | 12 µM (active) | 8.49 µM (active) |  | 12 µM (active) | 5.01 µM (active) |  | 8.91 µM (active) | 4.78 µM (active) | 4.47 µM (active) | 7.94 µM (active)
12 | CCNC(=O)[C@@H]1CCCN1C(=O)[C@H](CCCN=C(N)N)NC(=O)[C@H](CC(C)C)NC(=O)[C@@H](Cc1c[nH]c2ccccc12)NC(=O)[C@H](Cc1ccc(O)cc1)NC(=O)[C@H](CO)NC(=O)[C@H](Cc1c[nH]c2ccccc12)NC(=O)[C@H](Cc1cnc[nH]1)NC(=O)[C@@H]1CCC(=O)N1 |  | 12 µM (active) | 0.953 µM (active) | 0.953 µM (active) | 3.55 µM (active) | 7.94 µM (active) | 13.5 µM (active) | 8.49 µM (active) | 7.57 µM (active) | 7.57 µM (active) | 6.75 µM (active) | 7.57 µM (active) | 15.1 µM (active) | 8.49 µM (active) | 5.62 µM (active) | 1.69 µM (active) | 3.16 µM (active) | 4.78 µM (active) | 3.16 µM (active) | 1.12 µM (active)
13 | CCCCCC(CC)COC(=O)CC(C(=O)OCC(CC)CCCC)S(=O)(=O)O (stereo not drawn) |  |  |  |  | inactive | inactive |  |  |  |  |  |  |  |  | inactive |  | inactive |  | inactive | inactive
14 | Cc1cn([C@H]2C[C@H](O)[C@@H](CO)O2)c(=O)[nH]c1=O | inactive | inactive | inactive | inactive |  | inactive | inactive | inactive | inactive | inactive | inactive | inactive | inactive | inactive | inactive | inactive | inactive | inactive | inactive | inactive
15 | NC1C2CN(c3nc4c(cc3F)c(=O)c(C(=O)O)cn4-c3ccc(F)cc3F)CC12 (stereo not drawn) |  |  |  |  |  |  |  |  | 6.75 µM (active) |  |  |  |  |  |  | inactive |  | 6.01 µM (active) |  | 
